Molecules are shown by their SMILES.

Some test systems named below: MARK4; MAST1; MELK; MERTK; MET; MKK7; MKNK1; MKNK2; MLK2; MLK3; MRCKA.
What all share (details): concentration: 1 μM, replicates: in singlicate; n = 1
In another test the test system is T1, MEK1.
T1 construct: gene MAP2K1

A further test deals with T2, MEK2.
T2 construct: gene MAP2K2

Another test has as its system T3, MEK3.
T3 construct: gene MAP2K3

A further test concerns T4, MEK4.
T4 construct: gene MAP2K4

For the next test, the system named is T5, MEK5.
T5 construct: gene MAP2K5

The next test concerns T6, MEK6.
T6 construct: gene MAP2K6

In the next test the test system is T7, MINK.
T7 construct: gene MINK1

Another test deals with T8, MLCK.
T8 construct: gene MYLK3

For the next test, the system named is T9, MLK1.
T9 construct: gene MAP3K9
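Further: KINOMEscan kinase panel screen.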

On to `COc1ccc(-c2coc3ccc(-c4nnc(SCc5cccc(C#N)c5)o4)cc23)cc1`, for which the “%Inh” value in the test on MARK4 is on record as 13%; with MAST1, 31%; with MEK1, 4%; with MEK2, 13%; in the test with MEK3, 0%; with MEK4, 38%. The “%Inh” value in the test with MEK5 came to 21%; in the test with MEK6 it was 16%; with MELK it was 11%; with MERTK, 0%; in the test on MET, 0%; in the test on MINK it was 9%. Besides, the “%Inh” value in the test on MKK7 was 17%; in the test on MKNK1, 20%; in the test on MKNK2, 2%; with MLCK it was 2%; in the test on MLK1 it was 0%; in the test on MLK2, 18%. Besides, the “%Inh” value in the test on MLK3 was 11%; in the test with MRCKA, 0%.
For `COc1ccc(-n2cnc3c(N)ncnc32)cc1` [SKF-97236], the “%Inh” value in the test on MARK4 is 19%; with MAST1 it was 0%; in the test with MEK1, 0%; in the test on MEK2 it was 0%; in the test with MEK3 it was 11%; with MEK4 it was 29%. Also, the “%Inh” value with MEK5 is 56%; with MEK6, 0%; in the test on MELK it was 0%; with MERTK, 35%; in the test with MET, 0%; with MINK, 9%. The “%Inh” value with MKK7 is 15%; in the test with MKNK1 it was 9%; in the test with MKNK2, 33%; in the test with MLCK it was 11%; in the test on MLK1 it was 0%; in the test with MLK2, 37%. The “%Inh” value was determined as 20% in the test on MLK3 and 0% in the test with MRCKA.
In the case of `Cc1ccc(-c2ccc3c(ccc4sc5c(c43)NC[C@@H](C)N=C5N(C)C)n2)cn1`, the “%Inh” value with MARK4, in the test on MAST1, in the test on MEK1, in the test with MEK2, with MEK3 and in the test on MEK4 was 0% in each case. Besides, the “%Inh” value in the test on MEK5 came to 0%; in the test with MEK6, 2%; with MELK it was 0%; in the test with MERTK, 0%; in the test with MET, 0%; in the test on MINK, 0%. Moreover, the “%Inh” value in the test with MKK7, with MKNK1, in the test on MKNK2, with MLCK, in the test with MLK1 and with MLK2 was 0% throughout. For the same molecule, the “%Inh” value in the test on MLK3 and with MRCKA was 0% throughout.
Consider `Cc1cccc(-c2nc(Nc3ccc4c(cnn4C)c3)c3ccccc3n2)n1` [GW876731], for which the “%Inh” value in the test on MARK4 came to 8%; in the test with MAST1 it was 100%; with MEK1, 0%; in the test on MEK2 it was 0%; in the test on MEK3, 0%; with MEK4, 0%. Moreover, the “%Inh” value in the test with MEK5 is 0%; with MEK6, 5%; in the test on MELK, 0%; with MERTK, 0%; in the test on MET it was 3%; with MINK, 16%. Besides, the “%Inh” value in the test with MKK7 is given as 10%; with MKNK1 it was 100%; with MKNK2 it was 9%; in the test with MLCK, 28%; with MLK1, 12%; in the test with MLK2, 16%. The figures for the “%Inh” value in the test on MLK3 and with MRCKA were 0% and 17%, respectively.
`Cc1nnc(-c2ccc3ncn(-c4ccc(S(C)=O)cc4)c3c2)o1` (stereo not shown): the “%Inh” value in the test on MARK4 is reported as 0%; in the test on MAST1 it was 0%; with MEK1 it was 2%; with MEK2, 22%; in the test on MEK3 it was 15%; in the test with MEK4 it was 8%. Further, the “%Inh” value in the test on MEK5 was determined as 0%; in the test on MEK6, 13%; in the test on MELK, 13%; with MERTK, 1%; in the test on MET, 0%; with MINK, 14%. In addition, the “%Inh” value is 12% with MKK7; 0% in the test with MKNK1; 20% in the test on MKNK2; 11% in the test with MLCK; 0% with MLK1; 0% in the test on MLK2. Also, the “%Inh” value in the test on MLK3 and in the test with MRCKA was 0% in each case.
In the case of `COc1ccc(Nc2nccc(N3CCC(NS(=O)(=O)c4ccc(NC(C)=O)cc4)C3)n2)cc1` (stereo not shown) [GSK1379729], the “%Inh” value is 0% in the test on MARK4; 0% in the test on MAST1; 0% with MEK1; 10% with MEK2; 12% in the test on MEK3; 5% in the test on MEK4. In addition, the “%Inh” value in the test on MEK5 is on record as 36%; in the test with MEK6 it was 0%; in the test with MELK it was 17%; with MERTK it was 25%; with MET it was 10%; with MINK it was 3%. Also, the “%Inh” value in the test on MKK7 is given as 19%; in the test with MKNK1, 22%; with MKNK2, 0%; with MLCK, 0%; in the test on MLK1, 0%; with MLK2, 48%. Moreover, the “%Inh” value in the test with MLK3 was determined as 18%; with MRCKA it was 10%.
For `COc1cc2ncn(-c3cc(OCCCc4ccccc4)c(C(N)=O)s3)c2cc1OC` [GSK205189], the “%Inh” value with MARK4, in the test on MAST1, in the test on MEK1, with MEK2, in the test with MEK3 and in the test with MEK4 was 0% each time. Further, the “%Inh” value with MEK5 is 96.8%; in the test on MEK6, 0%; in the test on MELK, 0%; in the test on MERTK, 0%; in the test on MET it was 5%; with MINK, 3%. The “%Inh” value in the test with MKK7 was 0%; with MKNK1, 3%; with MKNK2 it was 0%; in the test on MLCK it was 0%; in the test with MLK1, 3%; with MLK2 it was 19%. In addition, the “%Inh” value came to 8% in the test with MLK3 and 0% in the test with MRCKA.
Turning to `Nc1nc(N)c2nc(-c3ccccc3)[nH]c2n1` [SKF-12778], the “%Inh” value turned out to be 11% with MARK4; 0% in the test on MAST1; 0% in the test with MEK1; 13% in the test with MEK2; 0% in the test with MEK3; 1% with MEK4. For the same molecule, the “%Inh” value in the test on MEK5 stood at 18%; in the test with MEK6 it was 0%; with MELK, 9%; in the test with MERTK, 47%; in the test on MET, 0%; in the test on MINK it was 0%. Further, the “%Inh” value in the test on MKK7 is reported as 29%; in the test with MKNK1, 0%; with MKNK2, 1%; with MLCK it was 0%; in the test on MLK1, 40%; with MLK2, 66%. Further, the “%Inh” value in the test on MLK3 turned out to be 40%; in the test on MRCKA, 15%.
For `O=C(Nc1ccc2c(c1)OCO2)NC1CCN(c2ccnc(NCc3ccc(F)cc3)n2)CC1` [GSK1379859], the “%Inh” value in the test on MARK4 was 20%; in the test with MAST1, 0%; with MEK1, 0%; in the test on MEK2, 0%; in the test on MEK3 it was 6%; in the test with MEK4, 0%. In addition, the “%Inh” value in the test with MEK5 was found to be 8%; with MEK6 it was 0%; in the test on MELK, 100%; with MERTK, 26%; in the test on MET, 0%; in the test on MINK it was 0%. The “%Inh” value in the test with MKK7, in the test with MKNK1, in the test with MKNK2, in the test with MLCK, with MLK1 and in the test with MLK2 was 0% each time. The “%Inh” value in the test with MLK3 and with MRCKA was 0% throughout.
As to `CCC(=O)c1c(-c2ccccc2)c2cc(Cl)ccc2c(=O)n1Cc1cc(C(=O)NC2CC2)n(C)n1`, the “%Inh” value stood at 13% with MARK4; 47% with MAST1; 6% with MEK1; 3% in the test with MEK2; 2% in the test with MEK3; 8% in the test with MEK4. For the same molecule, the “%Inh” value in the test on MEK5 was determined as 11%; with MEK6, 22%; in the test with MELK, 0%; in the test with MERTK, 5%; in the test on MET, 0%; in the test on MINK, 0%. The “%Inh” value in the test on MKK7 amounted to 25%; in the test on MKNK1 it was 0%; in the test with MKNK2 it was 11%; in the test on MLCK, 5%; with MLK1, 0%; in the test with MLK2, 15%. Moreover, the figures for the “%Inh” value in the test with MLK3 and in the test on MRCKA were 0% and 8%, respectively.
As to `CN(C)c1cc(-c2ccc3c(N)n[nH]c3c2)nc(N)n1` [GSK2219329], the “%Inh” value is 1% with MARK4; 0% in the test on MAST1; 0% with MEK1; 0% in the test on MEK2; 0% with MEK3; 0% in the test with MEK4. For the same molecule, the “%Inh” value in the test on MEK5 amounted to 13%; in the test on MEK6 it was 8%; in the test with MELK, 0%; in the test on MERTK it was 21%; in the test with MET, 0%; in the test with MINK it was 0%. Also, the “%Inh” value was found to be 0% with MKK7; 0% with MKNK1; 9% in the test on MKNK2; 0% with MLCK; 3% in the test with MLK1; 0% in the test with MLK2. Also, the results for the “%Inh” value with MLK3 and in the test with MRCKA were 3% and 0%, respectively.

These data come from PMC5540273 (PLoS ONE, 2017).
